Reference: PubChem BioAssay (NCATS)
Inconclusive results are not listed. A number with no mark means an inactive call. Active and inactive are the calls of the source. Calls come from the whole dose curve; as a rule, active = well fitted inhibition curve with a large enough effect; inconclusive = small, poorly fitted or top-dose-only effect; inactive = flat fitted curve, though single readings scatter.

Each molecule was assayed against Ubiquitin carboxyl-terminal hydrolase 1 (Homo sapiens) (UniProt O94782) (assay: Inhibitors of USP1/UAF1: Pilot qHTS (AID 504865; note: nearly all actives have a fitted effect of over 35% in size;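 for activity change, negative = inhibition: rhodamine fluorescence freed from ubiquitin-rhodamine substrate followed over time; top concentration of the series differs between compounds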)). Conditions: purified USP1/UAF1, Ub-rhodamine cleavage fluorescence; series mostly up to 114 µM; activity change, negative = inhibition: at the top concentration.
Text: Deubiquitinating enzymes (DUBs) are a class of enzymes that can cleave isopeptide bond formed between the C-terminal carboxylate of ubiquitin and a lysine side-chain amino group on the target protein. Among them, ubiquitin specific proteases (USPs) constitute the largest DUB family. Human USPs are emerging as promising targets for pharmacological intervention because of their connection to a number of human diseases, including prostate, colon and breast cancer (1, 2), pediatric acute lymphoblastic leukemia (3), and familial cylindromatosis (4). The advantage of inhibiting USPs lies in the potential specificity of therapeutic intervention that can lead to better efficacy and reduce nonspecific side effects.
In a collaboration between the University of Delaware and the NIH Chemical Genomics Center, a high-throughput screen assay was developed to screen for USP1/UAF1 inhibitors. This miniaturized assay has a fluorescent read-out and is used to screen the NIH Molecular Libraries Small Molecule Repository (MLSMR) in order to identify a small molecule that inhibits USP1.
NIH Chemical Genomics Center [NCGC]
NIH Molecular Libraries Probe Centers Network [MLPCN]
Assay Submitter (PI): Zhihao Zhuang, University of Delaware
1. Priolo, C., et al. (2006) The isopeptidase USP2a protects human prostate cancer from apoptosis. Cancer Res 66, 8625-8632
2. Popov, N., et al. (2007) The ubiquitin-specific protease USP28 is required for MYC stability. Nat Cell Biol 9, 765-774
3. De Pitta, C., et al. (2005) A leukemia-enriched cDNA microarray platform identifies new transcripts with relevance to the biology of pediatric acute lymphoblastic leukemia. Haematologica 90, 890-898
4. Kovalenko, A., et al. (2003) The tumour suppressor CYLD negatively regulates NF-kappaB signalling by deubiquitination. Nature 424, 801-805
3 microliters of reagents (buffer in columns 3 and 4 as negative control and 1nM USP1/UAF1 complex in columns 1, 2, and 5-48) are dispensed into Greiner black solid bottom 1536-well assay plates. Compounds are then transferred via Kalypsys pin tool equipped with 1536-pin array (10nl slotted pins, V&P Scientific, San Diego, CA). Following an incubation step of 15 min at room temperature, 1ul of Ub-Rho substrate (150nM final concentration) is added to initiate the reaction. The plates are immediately centrifuged at 1000 rpm for 15 seconds, and subsequently transferred to a ViewLux high-throughput CCD imager (PerkinElmer) wherein kinetic measurements of fluorescence are acquired using 480 nm excitation/540 nm emission filter set (6 reads every 60 seconds, see Table 1). All reagents are diluted in an assay buffer consisting of 50mM HEPES (pH 7.8), 0.5mM EDTA, 0.1 mg/ml BSA, 1mM TCEP, and 0.01% Tween-20.
% is set by controls: 0 for no effect and ±100 for the full control effect; potency is the fitted concentration of half-maximal effect.

Chain of Ubiquitin carboxyl-terminal hydrolase 1 (Homo sapiens) (O94782 whole entry, looked up): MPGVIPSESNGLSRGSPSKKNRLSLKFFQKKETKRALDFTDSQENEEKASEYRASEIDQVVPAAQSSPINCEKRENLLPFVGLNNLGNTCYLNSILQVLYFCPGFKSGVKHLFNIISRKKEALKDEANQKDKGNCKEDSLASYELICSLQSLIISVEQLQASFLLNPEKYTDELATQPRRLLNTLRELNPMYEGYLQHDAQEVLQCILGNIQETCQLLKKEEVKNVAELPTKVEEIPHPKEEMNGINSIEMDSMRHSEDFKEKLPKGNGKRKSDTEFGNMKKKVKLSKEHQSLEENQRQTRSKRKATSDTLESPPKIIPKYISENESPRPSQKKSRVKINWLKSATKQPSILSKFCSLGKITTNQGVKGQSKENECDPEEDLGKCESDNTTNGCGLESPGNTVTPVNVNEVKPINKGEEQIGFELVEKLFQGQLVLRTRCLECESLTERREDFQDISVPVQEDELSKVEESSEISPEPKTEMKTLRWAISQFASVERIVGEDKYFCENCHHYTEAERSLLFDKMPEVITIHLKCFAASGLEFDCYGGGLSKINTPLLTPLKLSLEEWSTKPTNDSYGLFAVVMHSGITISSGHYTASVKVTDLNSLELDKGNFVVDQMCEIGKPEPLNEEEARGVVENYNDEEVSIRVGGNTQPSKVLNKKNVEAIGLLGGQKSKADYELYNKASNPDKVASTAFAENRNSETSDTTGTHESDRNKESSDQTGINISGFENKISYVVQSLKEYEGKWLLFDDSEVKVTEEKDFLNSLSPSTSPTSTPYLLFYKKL

| SMILES | activity change, negative = inhibition | Potency |
| --- | --- | --- |
| CCN(CC)CCOC(=O)c1cccnc1 | -8.24% |  |
| NC(=O)[C@@H]1CCCN1C(=O)[C@H](Cc1cnc[nH]1)NC(=O)[C@@H]1CCC(=O)N1 | -4.57% |  |
| C=CCN1CCCC1CNC(=O)c1cc(S(N)(=O)=O)cc(OC)c1OC (stereo not given) | -0.641% |  |
| CC(C)CCCC(C)NC(C)C (stereo not given) | -7.89% |  |
| CC12CCC(C1)C(C)(C)C2=O (stereo not given) | 3.19% |  |
| COC(=O)c1ccccc1O | -1.9% |  |
| CCCCC | 3.06% |  |
| CC1CCC(NC(=O)N(CCCl)N=O)CC1 (stereo not given) | 7.05% |  |
| O=P(O)(O)CP(=O)(O)O | -1.44% |  |
| OB(O)O | 0.161% |  |
| O=C(O)C1=C(CSc2nnnn2CS(=O)(=O)O)CS[C@@H]2[C@H](NC(=O)[C@H](O)c3ccccc3)C(=O)N12 | -10% |  |
| N=C(N)n1cccn1 | -0.943% |  |
| O=C1[O][Bi][O]c2ccccc21 | -2.06% |  |
| CC/C(=C(/CC)c1ccc(OP(=O)(O)O)cc1)c1ccc(OP(=O)(O)O)cc1 | -3.1% |  |
| CCOc1ccc(NC(=S)Nc2ccc(OCC)cc2)cc1 | -6.82% |  |
| Cc1ccccn1 | -2.33% |  |
| OCc1ccccc1 | -5.39% |  |
| CCC(C)[C@@H](N)C(=O)O (stereo not given in full) | 1.41% |  |
| C[C@H](O)CN(C)C | -7.43% |  |
| O=C(NNCNNC(=O)c1ccncc1)c1ccncc1 | -3.63% |  |

| SMILES | activity change, negative = inhibition | Potency |
| --- | --- | --- |
| COc1ccc(/C=N/NC(=O)c2ccncc2)c(C(=O)O)c1OC | -7.35% |  |
| CC(=O)N=c1sc(S(N)(=O)=O)nn1C | -0.983% [at 54.9 µM] |  |
| COc1cc2c(cc1OC)[C@@H](Cc1cc(OC)c(OC)c(OC)c1)[N+](C)(CCCOC(=O)CC/C=C/CCC(=O)OCCC[N+]1(C)CCc3cc(OC)c(OC)cc3[C@H]1Cc1cc(OC)c(OC)c(OC)c1)CC2 (stereo not given in full) | -6.61% |  |
| COc1cc(NCCCC(C)N)c2ncccc2c1 (stereo not given) |  | 11.2 µM (active) |
| Cc1ncc(COP(=O)(O)O)c(CN)c1O | -8.21% |  |
| NCC[C@H](O)C(=O)N[C@@H]1C[C@H](N)[C@@H](O[C@H]2O[C@H](CN)CC[C@H]2N)[C@H](O)[C@H]1O[C@H]1O[C@H](CO)[C@@H](O)[C@H](N)[C@H]1O | -0.311% |  |
| CN[C@@H]1[C@H](O[C@H]2[C@H](O[C@H]3[C@H](O)[C@@H](O)[C@H](N=C(N)N)[C@@H](O)[C@@H]3N=C(N)N)O[C@@H](C)[C@]2(O)C=O)O[C@@H](CO)[C@H](O)[C@H]1O | -3.87% |  |
| CCCCCc1ccc(C)cc1O |  | 35.5 µM (active) |
| O=C(O[C@H]1CN2CCC1CC2)N1CCc2ccccc2[C@@H]1c1ccccc1 | 1.77% |  |
| CC(O)CN(C)C (stereo not given) | -7.91% |  |
| C[C@H](N)C(=O)N[C@@H](C)P(=O)(O)O | -5.84% |  |
| CCc1ncnc2cc(OC)c(OC)cc12 | -2.93% |  |
| COC1=C(OC)C(=O)C(C/C=C(\C)CC/C=C(\C)CC/C=C(\C)CC/C=C(\C)CC/C=C(\C)CC/C=C(\C)CC/C=C(\C)CC/C=C(\C)CC/C=C(\C)CCC=C(C)C)=C(C)C1=O | -7.42% |  |
| OC[C@H]1O[C@@](CO)(O[C@H]2O[C@H](CO)[C@@H](O)[C@H](O)[C@H]2O)[C@@H](O)[C@@H]1O | -6.16% |  |
| Cc1nc(NS(=O)(=O)c2ccc(N)cc2)nc(C)c1Br | -11.3% |  |
| CCCCCCCCCCCCCCCCCC[N+](C)(C)CCC[Si](OC)(OC)OC | -8.49% |  |
| O=C1c2ccccc2C(=O)C1c1ccc(Cl)cc1 | -11.6% |  |
| [O]=[Bi][O][Bi]=[O] | 0.348% |  |
| O=P(O)(O)O | -1.05% |  |
| CC(=O)Nc1ccc(OC(C)=O)cc1 | -5.59% |  |
